We go through 40 compounds from PubChem BioAssay (NCATS).

Structures are written as SMILES. Results filed as inconclusive are left out. Entries that show only a call come without a potency. Values without a mark were called inactive. Activity calls are given as the source filed them. The call rests on the fitted dose curve; in most records, active means well fitted inhibition curve with a large enough effect; inconclusive means small, poorly fitted or top-dose-only effect; inactive means no such curve, though single readings can be large or run the other way. Numbered stars: 1 amine (or outer) side, 2 acyl side, 3 side chain; on linkers, the order of the positions; unused ones are H or OH. Bridge positions count the residues as written; N and C are the ends. Square brackets hold non-standard residues; d marks the D form. Peptide text beside a SMILES is read from it. ξ: configuration not given here. Phe(3R-OH) = O=C([C@@H](N[*:1])[C@H](O[*:3])c1ccccc1)[*:2]; NMeTrp(4-OMe) = CN[C@@H](Cc1c[nH]c2cccc(OC)c12)C(=O)O; ξThr(3R)(O-yl) = C[C@@H](O[*:3])C(N[*:1])C(=O)[*:2]; NMeThr(3ξ) = CN[C@H](C(=O)O)C(C)O; NMeL = CN[C@@H](CC(C)C)C(=O)O; NMeV = CN[C@H](C(=O)O)C(C)C; ξIle = CC[C@H](C)C(N)C(=O)O; ξV = CC(C)C(N)C(=O)O
Potency means the concentration at half of the fitted maximal effect.

A short description of this assay: qHTS for inhibitors of ER calcium dysfunction: SERCaMP assay screened against the NCATS CANVASS Library (AID 1347393). Further: nearly all actives have a fitted effect of over 40% in size. Particulars: SH-SY5Y GLuc-SERCaMP (Gaussia luciferase released on ER calcium loss) secretion, thapsigargin, luminescence; series mostly up to 76.6 µM. The text has this:
Natural products and their derivatives continue to be wellsprings of nascent therapeutic potential. However, many laboratories have limited resources for biological evaluation, leaving their previously isolated or synthesized compounds largely or completely untested. To address this issue, the Canvass library of natural products was assembled (https://tripod.nih.gov/canvass), in collaboration with academic and industry researchers, for quantitative high-throughput screening (qHTS) across a diverse set of cell-based and biochemical assays. The pure (>85% purity by liquid chromatography/mass spectrometry [LC/MS]) Canvass library of 346 natural products were submitted by 45 academic laboratories and companies around the world. We collected pure natural products to circumvent deconvolution and structure elucidation due to time and resource limitations. The library was formatted into 1536-well plates and evaluated in 50 qHTS (in an 11-pnt concentration series) bioassays with broad scope of disease-relevant mechanisms. The resulting data set from 50 different assays was then systematically analyzed to identify overall trends and specific natural products with interesting biological activities. Reported herein are the results of each individual qHTS and their corresponding assay protocol. The SERCaMP assay detects ER calcium dysfunction. A Gaussia luciferase-based reporter protein (GLuc-SERCaMP) is expressed in SH-SY5Y cells and secreted in response to ER calcium depletion. Small molecules that stabilize ER calcium inhibit GLuc-SERCaMP release. National Center for Advancing Translational Sciences (NCAwsTS), Rockville, MD National Institute of Health (NIH), Bethesda, Maryland
SERCaMP assay protocol: 1. In a white-solid bottom 1536-well tissue culture plate (Corning 7494), 5 uL of SH-SY5Y-GLuc SERCaMP MJH297 derived (MP_G) cells were dispensed using a Multidrop Combi (Thermo Fisher Scientific) at a final concentration of 1000 cells / well. 2. The assay plates were incubated for 4 hours at 37C, 5% CO2, 95% humidity to acclimate and attach. 3. […] of compounds (in DMSO; columns 5-48), and positive control Bromocriptine (10 mM; 1:2 dilution; 16-points; n = 2; column 2, rows 1-32) were pin transferred into the assay plates using the Kalypsis pin tool (Wako USA) equipped with a 1536-well pin heads. This yields a final CANVASS compound concentration of 0.001 - 38.2 uM. 4. The assay plates were incubated for 16 hours at 37C, 5% CO2, 95% humidity. 5. After compound treatment, 1 uL per well of (6x) 600 nM Thapsigargin into column 1, rows 17 - 32; column 2, rows 1 - 32; columns 4 - 48, rows 1 - 32 using the BioRAPTR liquid dispenser. As a control 1 uL of (1x) Media was dispensed into column 1, rows 1 - 16; and into column 3, rows 1 - 32. 6. The assay plates were incubated for 4 hours at 37C, 5% CO2, 95% humidity. 7. After 4 hours, 1 uL of (7x) substrate Coelenterazine (diluted 1:200 in Pierce Glow Assay buffer) was dispensed into columns 1 - 48, rows 1 - 32. 8. The plates were centrifuged for 5 seconds at 1000 rpm. 9. Luminescence signal was obtained via the ViewLux plate reader (Perkin Elmer) using the clear emission filter and 1x binning, 5 seconds exposure settings.
(Quantitative high-throughput screening tests each substance at several concentrations.)
As to `C=C1C(=O)C[C@H]2C[C@@H]1[C@]2(C)CCC=C(C)C`, the Potency is 19.3 µM (active).
Same read-out and setting: next, `O=C1C[C@@H](c2ccc(O)c(-c3c(O)cc(O)c4c3O[C@H](c3ccc(O)cc3)CC4=O)c2)Oc2cc(O)cc(O)c21`: “inactive”; `C=C1C[C@@]23C=CC(=O)[C@@](C)(CCCC(C)C(=O)O)[C@@H]2C[C@@H]1CC3` (stereo not given in full): “inactive”; `CC(=O)O[C@H]1CC[C@@]2(C)C(CC[C@]3(C)C2CC=C2C4CC(C)(C)CC[C@]4(C)CC[C@]23C)C1(C)C` (stereo not given in full): “inactive”.
Still for that read-out and setting: to `C[C@H]1C[C@@H]([C@@H]2CC[C@]34O[C@H](CC[C@@]35C[C@H](C)C(=O)O5)CN24)OC1=O` belongs “inactive”.
`CC(=O)NC[C@@H]1O[C@H](CC/C=C(C)/C(C)=C/C=O)[C@H](C)C[C@H]1O`: the Potency is 34.3 µM (active).
The same measure, in the same setting: to `O=C1c2c(O)cc(O)cc2O[C@@H](c2ccc(O)cc2)[C@@H]1c1c(O)cc(O)c2c(=O)cc(-c3ccc(O)c(O)c3)oc12` belongs “inactive”; to `C=C1[C@H]2CC[C@@]3(C=CC(=O)[C@@](C)(CCC(=O)Nc4c(O)ccc(C(=O)O)c4O)C3C2)[C@H]1O` (stereo not given in full), “inactive”.
The same measure, in the same setting: next, `O=Cc1ccc2n1C[C@@]1(C[C@H](O)[C@@H](CO)O1)OC2`: “inactive”; `C[C@@H]1O[C@@H](Oc2c(-c3ccc(O)cc3)oc3cc(O)cc(O)c3c2=O)[C@H](O)[C@H](O)[C@H]1O`: “inactive”.
The same measure, in the same setting: to `CN1CC[C@]2(c3cccc4c3N[C@@H]3N(C)CC[C@]43[C@@]34CCN(C)[C@@H]3Nc3c([C@]56CCN(C)[C@H]5Nc5ccccc56)cccc34)c3ccccc3N[C@H]12` belongs “inactive”.
For the compound `C[C@@]12CCC[C@@](C)(C(=O)O)[C@H]1CC[C@]13C[C@H]4C[C@H](O[C@@]4(C)C1)[C@H]32`, the Potency entry is “inactive”.
The same measure, in the same setting: to `CCC[C@@H](C)/C=C(\C)[C@H](O)[C@H](C)/C=C/CC[C@@H](O)[C@H](C)[C@H](O)[C@H](C)[C@H](O)[C@H](C)[C@H]1O[C@H]([C@H](C)C(=O)O)CC[C@@H]1C` belongs “inactive”; to `C=C1C(=O)O[C@H]2C[C@H](C)[C@@H]3CC(=O)C(C)=C3[C@H](O)[C@H]12`, 1.72 µM (active).
In the case of `O=C(O)Cc1c[nH]c2ccccc12`, the Potency result is “inactive”.
Regarding `COc1ccc2oc3c(OC)c(OC)c(OC)c(OC)c3c(=O)c2c1`, the activity change, negative = inhibition is -15.7% [at 15.3 µM].
On to `C[C@@H]1C[C@H]2C[C@]3(CCCCN3C)[C@@H]3C[C@H]2[C@H](C1)N(C)C3`, for which the Potency is 30.5 µM (active).
Still for that read-out and setting: next, `CS/C=C/C(N)=O`: “inactive”; `C=CC(=C)CC[C@]1(C)[C@H]2C[C@H](OC(=O)C(C)CC)C=C3[C@H](OC(C)=O)O[C@H](OC(C)=O)[C@@]32[C@H](OC)C[C@@H]1C` (stereo not given in full): “inactive”; `COc1cc(/C=C2/C(=O)N(c3ccc(O)cc3C(=O)O)[C@H](c3ccc(O)c(OC)c3)C2C(=O)Nc2ccc(O)cc2C(=O)O)ccc1O` (stereo not given in full): “inactive”.
Same read-out and setting: to `CCCCCCC[C@@H](C/C=C/CCC(=O)NCCc1c[nH]c2ccccc12)OC` belongs 34.3 µM (active); to `COc1c(O)cc2oc(-c3ccccc3)cc(=O)c2c1O`, 34.3 µM (active).
On to `C=C1C[C@@]23C=CC(=O)[C@@](C)(CCC(=O)Nc4c(O)ccc(C(=O)O)c4O)C2C[C@@H]1CC3O` (stereo not given in full), for which the Potency result was “inactive”.
On the same count and under the same terms, to `O=C(O)CC1OC(=O)c2c(O)cccc21` (stereo not given) belongs “inactive”.
Same read-out and setting: next, `C/C=C/c1cc(OC)c2c(c1)[C@@H](C)[C@H](c1ccc(O)c(OC)c1)O2`: 24.3 µM (active); `CO[C@H]1/C=C/CC[C@@H](S[C@@H]2O[C@H](CO)[C@@H](O)[C@H](O)[C@H]2O)CC(=O)O[C@@H](/C(C)=C/[C@H](C)C(=O)CCCC2CC(=O)NC(=O)C2)[C@@H](C)[C@@H]1O`: “inactive”.
The same measure, in the same setting: next, `CCCCCCCCCCCCCCCC(=O)OC/C=C(\C)CCCC(C)CC(C)C(C)C` (stereo not given): “inactive”.
In the case of `C=C1C(=O)O[C@H]2[C@H]1CC/C(CO)=C\CC[C@@]1(C)O[C@@H]21`, the Potency was 4.31 µM (active).
Same read-out and setting: to `O=C(O)CC1OCc2c(O)cccc21` (stereo not given) belongs “inactive”; to `COc1cc(/C=C/C(=O)O)ccc1O`, “inactive”.
On to `CC1(C)C=Cc2c(ccc3c2OC[C@@H](c2ccc(O)cc2O)C3)O1`, for which the Potency is 30.5 µM (active).
Same read-out and setting: to `CC[C@@H]1C[C@@]2(CC)OC(=O)[C@@]3(CC)OC(=O)[C@@H]1[C@@H]23` belongs “inactive”; to `C[C@]12CC[C@]3(C1)[C@H](CC2=O)CC(OC(=O)c1ccccc1)[C@H]1[C@@](CO)(C(=O)O)CCC[C@@]13C` (stereo not given in full), “inactive”.
On the same count and under the same terms, next, `CC[C@H](C)C(NC(=O)[C@@H](NC)C(C)C)C(=O)NC1C(=O)N(C)[C@@H](C(C)O)C(=O)N[C@@H](C(C)C)C(=O)N(C)[C@@H](CC(C)C)C(=O)NC(C(C)C)C(=O)N(C)[C@@H](C(C)C)C(=O)N(C)[C@@H](Cc2c[nH]c3cccc(OC)c23)C(=O)N[C@@H](C(C)C)C(=O)N[C@@H]([C@H](O)c2ccccc2)C(=O)N[C@@H](C(C)C)C(=O)O[C@@H]1C` (stereo partly drawn) (H-[NMeV][ξIle][ξThr(3R)(O-yl)][NMeThr(3ξ)]V[NMeL][ξV][NMeV][NMeTrp(4-OMe)]V[Phe(3R-OH)]V; ester 3-C): 27.2 µM (active); `C=C1C[C@@]23C=CC(=O)[C@@](C)(CCC(=O)Nc4c(OC5O[C@H](CO)[C@@H](O)[C@H](O)[C@H]5O)ccc(C(=O)O)c4O)C2C[C@@H]1CC3` (stereo not given in full): “inactive”; `C/C=C/C=C/C1(O)C2C=C3C(=O)CC45C(=O)C(O)=C(C)C(=O)C4C1C1(C(=O)C(O)=C(C)C(=O)C351)C2C` (stereo not given): “inactive”.
On the same count and under the same terms, next, `CO[C@@H]1C[C@@H](C[C@H]2CC[C@H](C)[C@H]([C@@H](C)C(=O)O)O2)O[C@]2(O[C@](C)([C@H]3CC[C@@](C)([C@@H]4O[C@@H]([C@H]5O[C@](C)(O)[C@H](C)C[C@@H]5C)C[C@@H]4C)O3)C[C@H]2C)[C@@H]1C`: “inactive”; `CC(C)(Br)[C@@H](Cl)C[C@H](Br)[C@](C)(Cl)/C=C/Br`: 21.6 µM (active).
In the case of `CC1=CC2=C[C@H](C)C[C@@]23OC(=C(C)C3=O)CC(C)(C)/C=C/C1=O`, the Potency result is “inactive”.
In the case of `C[C@@]12CCC[C@@](C)(C(=O)O)[C@H]1C[C@@H](O)[C@]13C[C@H]4C[C@H](O[C@@]4(C)C1)[C@@H]23`, the Potency entry is “inactive”.
